Screens from PubChem BioAssay.
Shown are actives, neighbours in structure and some others; about 4.2% of the full set was active somewhere.
SMARCA2 activ: activators of SMARCA2 function. MG213 cells, MMTV-luciferase reporter, dexamethasone, overnight. activation, % at 9.1 µM. actives 1% (n = 370,000). AID 652017; in the data active means activation above about 7.8%
hcDAF12 agonist: H. contortus DAF-12 activation, primary screen; actives 1.4% (n = 370,000); HEK293 hcDAF-12 lit1-tk-luc reporter, luminescence; 0% DMSO, 100% Δ7-dafachronic acid; activation, % at 6.8 µM; AID 652067;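 active means activation above the mean of all tested compounds plus 3 SD, cut at about 5.5% in these data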
ssDAF-12 act: activates DAF-12 receptor from parasite S. stercoralis | actives 1% (n = 370,000) | HEK293 ssDAF-12/GRIP1 lit1-tk-luc reporter, luminescence; % of 3 µM dafachronic acid response | AID 652126 | activation, % at 6.8 µM;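 active means activation above the mean over all tested compounds plus 3 SD, cut at about 0.9% in these data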
hgDAF12 agonist: hgDAF-12 agonism, primary luciferase screen. HEK293 GAL4-hgDAF12 UAS-luciferase reporter, agonist luminescence; normalized to butyrate control. activation, % at 6.8 µM. actives 1.8% (n = 370,000);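 active means activation above a cutoff set at the mean of all screened compounds plus 3 SD, cut at about 10% in these data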
DAX1 StAR inh: blocks DAX1 repression of SF-1 activated StAR promoter | actives 1.1% (n = 370,000) | inhibition, % at 6.8 µM | HEK293T StAR-luciferase reporter, SF-1/DAX-1 repression relief;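 active means inhibition above the mean over all tested compounds plus 3 SD, cut at about 3.6% in these data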;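 further: higher inhibition means more luminescence from relief of DAX-1 repression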
Each line names hits and unclear results; the compound was inactive in the other large screens.

CCC(CO)Nc1cccc2c1S(=O)(=O)N(Cc1cn(Cc3cccc(F)c3)nn1)Cc1ccccc1O2 (stereo not drawn)	none
Cc1ccc(-c2nc3cccnc3s2)cc1NS(=O)(=O)c1ccc2c(c1)OCCO2	none
CCOC(=O)[C@]12CCCC=C1N(CCc1ccc(Cl)cc1)C(=O)[C@@H]2CC(=O)NCCC(C)C	none
Cn1nccc1-c1ccc(C(=O)NCc2ccco2)c2occc12	hgDAF12 agonist 13.0
N/C(=N\OC(=O)C12CC3CC(CC(C3)C1)C2)c1ccccn1	hgDAF12 agonist 11
N/C(=N\OC(=O)c1ccc(Cl)cc1)c1ccccn1	DAX1 StAR inh 4.2
CCOc1ccc2oc(C(=O)NC(C)(C)CC)c(C)c2c1	hgDAF12 agonist 12.7
CCCCN(CC)C(=O)c1cc2cc3ccc(OC)cc3nc2o1	none
Cc1ccc(OCC(=O)Nc2ccc(C)c(F)c2)c([N+](=O)[O-])n1	DAX1 StAR inh 3.7
COc1ccc(NC(=O)NC[C@@H]2CC[C@@H](Cc3ccc(-c4ccccc4)cc3)O2)cc1	none
CS(=O)(=O)c1nsc2nc(=O)c(/C=C3\C=Nc4ccccc43)c(N)n12	ssDAF-12 act 1.0
COc1ccc(NC(=O)CN(C)C(=O)Cc2c[nH]c3ccccc23)cc1	hcDAF12 agonist 6.4
O=C(COc1ccccc1)NC1=NCCS1	none
CC[C@@H](NC(=O)[C@@H](Cc1ccccc1)NC(=O)CC[C@H]1O[C@@H](n2ccc(=O)[nH]c2=O)[C@H](O)[C@@H]1O)c1ccccc1	none
O=C(Nc1ccccc1)c1cnc2n(c1=O)CCS2	hcDAF12 agonist 6.1
C[C@H]1[C@@H](c2ccccc2)Oc2ccc(Cl)cc2S(=O)(=O)N1Cc1ccc(Cl)cc1	none
C[C@H](CO)N1C[C@H](C)[C@@H](CN(C)S(=O)(=O)c2ccccc2)Oc2ccc(NC(=O)C3CCCCC3)cc2C1=O	none
CCOc1ccc(C(=O)Nc2cc(NC(=O)c3ccc(OCC)c(Cl)c3)cc(C(=O)O)c2)cc1Cl	none
Cn1c(=N)n(CC(=O)c2ccc(F)cc2)c2ccccc21	hcDAF12 agonist 13, ssDAF-12 act 1.2, hgDAF12 agonist 11
Clc1nc(Nc2ccccc2)nc(Nc2ccccc2)n1	none
Cc1ccc2c(c1)C1CS(=O)(=O)N(CC(C)C)CN1C2 (stereo not drawn)	none
Cc1ccc2cc(C#N)c(N3CCN(C(=O)c4cccs4)CC3)nc2c1	hcDAF12 agonist 6.5
CC(C)(C)c1ccc(/C=C/C(=O)N2CCCCC2)cc1	hgDAF12 agonist 11, DAX1 StAR inh 3.7
CCn1c(C)nc2cc(C(=O)NNC(=O)c3ccc(C)cc3)ccc21	none
O=C(O)Cc1sc(-c2ccc(Cl)cc2)nc1-c1ccccc1	none
COc1ccc(CC(=O)NCc2n[nH]c(=S)n2-c2ccc(F)cc2)cc1	none
CC1CCCCN1C(=O)COC(=O)c1ccc(N2CCCC2=O)cc1 (stereo not drawn)	none
Cc1ccc(NC(=O)CNCc2ccccc2OCC(=O)Nc2ccc(I)cc2)cc1	none
COc1ccc(-n2c(SCC(=O)Nc3ccc(S(=O)(=O)Nc4nccs4)cc3)nnc2-c2cccs2)cc1	none
Cc1cc(=O)[nH]c(N/N=C/c2cccc(Br)c2)n1	none
CCNC(=S)NNC(=O)CSc1nnc(SCc2cccc3ccccc23)s1	none
Cc1cccn2c(NC(=O)c3cccs3)c(-c3ccccc3)nc12	SMARCA2 activ 7.9
COc1ccc(CNC(=O)CN(c2cccc([N+](=O)[O-])c2)S(C)(=O)=O)cc1	hgDAF12 agonist 13
Cc1nc2cc(C(=O)N3CCN(C(=O)OCc4ccccc4)CC3)ccc2n1C1CCCC1	none
O=C(CCNc1cccc(Cl)c1)c1cccs1	ssDAF-12 act 1.4
O=C1NC(=O)/C(=C/c2ccc(O)cc2)S1	hgDAF12 agonist 13.9
Cc1oc2c(c(C)nn2-c2ccccc2)c(=O)c1Cl	none
Cc1cc(N2CCCN(C)CC2)nc2cc(Cl)ccc12	ssDAF-12 act 1.1
COc1ccc(/C(O)=C2\C(=O)C(=O)N(CCN(C)C)C2c2cccc(OC)c2OC)cc1 (stereo not drawn)	SMARCA2 activ 9.6
O=C(CCN1C(=O)/C(=C\c2cccc(Br)c2)SC1=S)NCCCN1CCOCC1	hcDAF12 agonist 6.0
CCN(CC)CCCN(Cc1cc2cc3c(cc2[nH]c1=O)OCO3)C(=S)Nc1ccccc1OC	none
COc1ccc(/C=C/c2ccc3cccc(O)c3n2)cc1Br	none
COC(=O)[C@H](C)NC(=O)[C@@H]1CC=C[C@@H]2CCN(CCc3ccccc3)C(=O)[C@@H]21	none (no result: SMARCA2 activ, DAX1 StAR inh)
Cc1nc(-c2ccc(NC(=O)CC(C)C)cc2)cs1	hgDAF12 agonist 13
CC1CCN(C(=O)CSc2nc3ccccc3s2)CC1	hcDAF12 agonist 6.5, hgDAF12 agonist 12.4
CN(C)CCCSc1nc2ccccc2s1	ssDAF-12 act 2.0
CCC(=O)Nc1ccc(S(=O)(=O)Nc2ncccn2)cc1	none
CC(Oc1ccccc1)C(=O)NC1=NCCS1 (stereo not drawn)	DAX1 StAR inh 4.0
Cc1cc2oc(C(=O)NCC(c3ccco3)N3CCCC3)c(C)c2cc1C (stereo not drawn)	ssDAF-12 act 3.6
CC1CCCCN1C(=O)COC(=O)c1cc(Cl)c2c(c1)OCO2 (stereo not drawn)	DAX1 StAR inh 3.7
COc1ccc(CCNC(=O)c2cc(-c3ccncc3)nc3c(Cl)cccc23)cc1OC	none
O=C(NCCCn1ccnc1)Nc1ccc(Cl)c(Cl)c1	hcDAF12 agonist 5.8
C[C@@H]1ON(C)[C@H]2C[C@H]3c4[nH]c5c(-c6ccc7c(c6)OCO7)cccc5c4CCN3C(=O)[C@@H]12	none
Cc1ccc(NCCC(=O)c2cccs2)cc1Cl	hgDAF12 agonist 11.8
COc1ccc(CN2C(=O)CS/C2=N/N=C/c2ccccc2)cc1	none
Cc1ccc(NC(=O)N2CCCc3ccccc32)cc1	none
NNc1nc2c(-c3ccc(F)cc3)nnn2c2ccccc12	hcDAF12 agonist 6.4, ssDAF-12 act 1.3, hgDAF12 agonist 10
Cc1cc(/C=C(/C#N)C(=O)Nc2ccccc2)c(C)n1-c1cccnc1	hgDAF12 agonist 10.8
O=C1CCCC2=C1C(c1ccc(O)c(O)c1)Nc1ccc3ccccc3c12 (stereo not drawn)	none
CCC(C)(C)C(=O)N1CCc2cc(S(=O)(=O)N(C)Cc3ccco3)ccc21	none
NC(=O)[C@@H]1CCCN1C(=O)c1ccc2oc(CCc3ccccc3)nc2c1	DAX1 StAR inh 3.6
COc1cccc(CNC(=O)[C@H]2CCCN2C(=O)[C@H]2CCCN2C(=O)c2ccc(F)c(F)c2)c1	none
O=C(COC(=O)/C=C/c1cccs1)Nc1nc(-c2ccccc2)cs1	hcDAF12 agonist 5.8
COc1ccc(C(=O)OCC(=O)c2c[nH]c3ccccc23)c(OC)c1	ssDAF-12 act 1.7
Cc1cccnc1NC(=S)Nc1ccc(F)cc1F	hgDAF12 agonist 11
Cc1ccc(-c2nc3cc(NC(=O)C(C)C)ccc3o2)cc1C	none
Cc1ccc(-c2nc3sc4c(c3c(=O)n2N)CC(C)(C)OC4)cc1	none
O=C(NCC(c1ccco1)N1CCCC1)c1cc2ccccc2s1 (stereo not drawn)	ssDAF-12 act 0.9
S=C(N/N=C/c1cccs1)NC1CC2CCC1C2 (stereo not drawn)	hgDAF12 agonist 11.0
Cc1cc(C(=O)COC(=O)c2cccn2C)c(C)n1Cc1ccco1	DAX1 StAR inh 4.1
O=C(c1cc(C2CC2)on1)N(C1CCCCC1)C1CCCCC1	none
